Source: the supplement of paper PMC9262897, “Low-cost anti-mycobacterial drug discovery using engineered E. coli” (Nature Communications, 2022)
Where a name gives a salt, the structure may show the parent alone. ± gives the standard deviation of the averaged measurements.

Tests used:
Experiment in all cases: growth (OD600 after 10 h); higher = more growth (less inhibition)
[1] = test system: E. coli TESEC Alr+ wild-type control; conditions: compound 0.1 mM; raw OD600 reference: median of DMSO wells 0.241, cell-free background 0.041
Procedure: (§1)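 TESEC Mtb Alr E. coli, or the Alr+ wild-type control, in 384-well plates with Prestwick library compounds at 0.1 mM and 1% DMSO, across arabinose induction levels of 1E3 to 1E7 nM. Growth is read as OD600 after 10 h at 37 °C in triplicate biological replicates.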

E. coli TESEC Mtb Alr [2] = conditions: compound 0.1 mM
Procedure: as §1

E. coli TESEC Mtb Asd = conditions: compound 0.1 mM
Procedure: (§2)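 TESEC E. coli strains in which the native enzyme is deleted and replaced by arabinose-inducible Mtb Asd, DapB, CysH or TrpD, each grown in its selective medium. Strains were screened against the Prestwick library at 0.1 mM and 1% DMSO in 384-well format at low and high arabinose induction. Growth is read as OD600 after 10 h in triplicate.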

E. coli TESEC Mtb DapB = conditions: compound 0.1 mM
Procedure: as §2

[3] = test system: E. coli TESEC Alr+ wild-type control; conditions: compound 0.1 mM; raw OD600 reference: median of DMSO wells 0.49, cell-free background 0.052
Procedure: (§3)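 TESEC Mtb Alr E. coli (ΔaraC ΔtolC ΔentC Δalr ΔdadX, arabinose-inducible Mtb Alr) or the Alr+ wild-type control strain, grown in defined M9-fructose medium without D-alanine in 96-well plates with Prestwick library compounds at 0.1 mM and 1% DMSO. Low Alr induction is 0.1 µM arabinose and high induction is 10 mM arabinose.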

E. coli TESEC Mtb Alr [4] = conditions: compound 0.1 mM; remark: listed apart in the source
Procedure: as §3

[5] = arabinose 1000 nM, raw OD600 reference: median of DMSO wells 0.294, cell-free background 0.041
[6] = arabinose 10000 nM, raw OD600 reference: median of DMSO wells 0.264, cell-free background 0.041
[7] = arabinose 100000 nM, raw OD600 reference: median of DMSO wells 0.201, cell-free background 0.041
[8] = arabinose 1000000 nM, raw OD600 reference: median of DMSO wells 0.193, cell-free background 0.041
[9] = arabinose 10000000 nM, raw OD600 reference: median of DMSO wells 0.146, cell-free background 0.041
[10] = arabinose induction (level): High, raw OD600 reference: median of DMSO wells 0.331, cell-free background 0.041
[11] = arabinose induction (level): Low, raw OD600 reference: median of DMSO wells 0.417, cell-free background 0.041
[12] = arabinose induction (level): High, raw OD600 reference: median of DMSO wells […], cell-free background 0.041
[13] = arabinose induction (level): Low, raw OD600 reference: median of DMSO wells 0.227, cell-free background 0.041
[14] = arabinose 100 nM, raw OD600 reference: median of DMSO wells 0.413, cell-free background 0.052
[15] = arabinose 10000000 nM, raw OD600 reference: median of DMSO wells […], cell-free background 0.052

| Structure (SMILES) | growth [1] | growth (E. coli TESEC Mtb Alr [2]; [5]) | growth (E. coli TESEC Mtb Alr [2]; [6]) | growth (E. coli TESEC Mtb Alr [2]; [7]) | growth (E. coli TESEC Mtb Alr [2]; [8]) | growth (E. coli TESEC Mtb Alr [2]; [9]) | growth (E. coli TESEC Mtb Asd; [10]) | growth (E. coli TESEC Mtb Asd; [11]) | growth (E. coli TESEC Mtb DapB; [12]) | growth (E. coli TESEC Mtb DapB; [13]) | growth [3] | growth (E. coli TESEC Mtb Alr [4]; [14]) | growth (E. coli TESEC Mtb Alr [4]; [15]) |
| --- | --- | --- | --- | --- | --- | --- | --- | --- | --- | --- | --- | --- | --- |
| Nc1ccc(S(=O)(=O)NC(=O)c2ccccc2)cc1 [Sulfabenzamide] | 0.256 ± 0.012 | 0.321 ± 0.023 | 0.254 ± 0.005 | 0.221 ± 0.022 | 0.172 ± 0.0025 | 0.156 ± 0.0061 | 0.402 ± 0.12 | 0.409 ± 0.033 | 0.221 ± 0.016 | 0.245 ± 0.018 | 0.43 ± 0.0081 | 0.4062 ± 0.0031 | 0.334 ± 0.025 |
| CC1CC(OC(=O)c2ccccc2O)CC(C)(C)C1 (stereo unspecified) [Homosalate] | 0.248 ± 0.0027 | 0.3 ± 0.005 | 0.263 ± 0.019 | 0.199 ± 0.03 | 0.18 ± 0.0023 | 0.15 ± 0.0039 | 0.202 ± 0.011 | 0.332 ± 0.052 | 0.194 ± 0.018 | 0.205 ± 0.027 | 0.543 ± 0.057 | 0.3918 ± 0.0032 | 0.332 ± 0.016 |
| C[C@]12CCC(=O)C=C1CC[C@@H]1[C@@H]2C(=O)C[C@@]2(C)[C@H]1CC[C@]2(O)C(=O)CO [Cortisone] | 0.216 ± 0.0023 | 0.278 ± 0.0049 | 0.237 ± 0.014 | 0.176 ± 0.011 | 0.1797 ± 0.00035 | 0.128 ± 0.0041 | 0.396 ± 0.078 | 0.445 ± 0.041 | 0.19 ± 0.0096 | 0.223 ± 0.023 | 0.46 ± 0.066 | 0.41 ± 0.0069 | 0.336 ± 0.0035 |
| CC(C)NCC(O)COc1ccc(COCCOC(C)C)cc1 (stereo unspecified) [Bisoprolol fumarate] | 0.227 ± 0.01 | 0.302 ± 0.01 | 0.254 ± 0.01 | 0.222 ± 0.032 | 0.192 ± 0.0099 | 0.14 ± 0.0055 | 0.391 ± 0.017 | 0.467 ± 0.07 | 0.184 ± 0.017 | 0.227 ± 0.027 | 0.448 ± 0.022 | 0.409 ± 0.016 | 0.37 ± 0.028 |
| CCCCC1(COC(=O)CCC(=O)O)C(=O)N(c2ccccc2)N(c2ccccc2)C1=O [Suxibuzone] | 0.203 ± 0.0032 | 0.291 ± 0.013 | 0.244 ± 0.0044 | 0.192 ± 0.019 | 0.188 ± 0.0095 | 0.1314 ± 0.001 | 0.305 ± 0.052 | 0.427 ± 0.026 | 0.1763 ± 0.0008 | 0.204 ± 0.009 | 0.521 ± 0.1 | 0.401 ± 0.0076 | 0.341 ± 0.0062 |
| Cc1cccc(Nc2ccncc2S(=O)(=O)NC(=O)NC(C)C)c1 [Torsemide] | 0.222 ± 0.005 | 0.29 ± 0.012 | 0.257 ± 0.019 | 0.168 ± 0.012 | 0.17 ± 0.0046 | 0.16 ± 0.0021 | 0.228 ± 0.029 | 0.353 ± 0.095 | 0.197 ± 0.021 | 0.26 ± 0.019 | 0.477 ± 0.021 | 0.403 ± 0.016 | 0.326 ± 0.025 |
| CC1(C)S[C@@H]2[C@H](NC(=O)[C@H](NC(=O)N3CCNC3=O)c3ccccc3)C(=O)N2[C@H]1C(=O)O [Azlocillin sodium salt] | 0.238 ± 0.0043 | 0.312 ± 0.008 | 0.276 ± 0.0051 | 0.177 ± 0.0081 | 0.195 ± 0.013 | 0.152 ± 0.015 | 0.31 ± 0.035 | 0.442 ± 0.025 | 0.177 ± 0.015 | 0.222 ± 0.031 | 0.631 ± 0.06 | 0.403 ± 0.017 | 0.361 ± 0.013 |
| Cc1ccc(S(=O)(=O)NC(=O)NN2CC3CCCC3C2)cc1 (stereo unspecified) [Gliclazide] | 0.244 ± 0.012 | 0.309 ± 0.0099 | 0.271 ± 0.0064 | 0.222 ± 0.017 | 0.192 ± 0.0036 | 0.177 ± 0.0042 | 0.298 ± 0.032 | 0.364 ± 0.071 | 0.212 ± 0.011 | 0.28 ± 0.042 | 0.518 ± 0.074 | 0.404 ± 0.02 | 0.372 ± 0.0073 |
| Cc1onc(-c2ccccc2)c1-c1ccc(S(N)(=O)=O)cc1 [Valdecoxib] | 0.124 ± 0.0019 | 0.173 ± 0.0027 | 0.216 ± 0.029 | 0.148 ± 0.0053 | 0.0949 ± 0.0023 | 0.122 ± 0.0014 | 0.196 ± 0.038 | 0.245 ± 0.045 | 0.178 ± 0.015 | 0.229 ± 0.022 | 0.388 ± 0.027 | 0.4007 ± 0.0035 | 0.198 ± 0.016 |
| CN(C)[C@@H]1C(=O)C(C(=O)NCNCCCC[C@H](N)C(=O)O)=C(O)[C@@]2(O)C(=O)C3=C(O)c4c(O)cccc4[C@@](C)(O)[C@H]3C[C@@H]12 [Lymecycline] | 0.178 ± 0.0022 | 0.221 ± 0.0059 | 0.18 ± 0.011 | 0.204 ± 0.016 | 0.0804 ± 0.0073 | 0.101 ± 0.0033 | 0.12 ± 0.0094 | 0.159 ± 0.0077 | 0.0866 ± 0.01 | 0.152 ± 0.0064 | 0.329 ± 0.017 | 0.312 ± 0.031 | 0.0693 ± 0.0019 |
| CC1CC(OC(=O)C(O)c2ccccc2)CC(C)(C)N1C (stereo unspecified) [Eucatropine hydrochloride] | 0.245 ± 0.0073 | 0.326 ± 0.015 | 0.282 ± 0.0064 | 0.194 ± 0.0092 | 0.191 ± 0.0054 | 0.156 ± 0.0098 | 0.479 ± 0.008 | 0.432 ± 0.065 | 0.199 ± 0.033 | 0.227 ± 0.024 | 0.444 ± 0.029 | 0.402 ± 0.014 | 0.36 ± 0.016 |
| CC(=O)S[C@@H]1CC2=CC(=O)CC[C@]2(C)[C@H]2CC[C@@]3(C)[C@@H](CC[C@@]34CCC(=O)O4)[C@H]12 [Spironolactone] | 0.121 ± 0.0068 | 0.0986 ± 0.051 | 0.0753 ± 0.0019 | 0.0921 ± 0.027 | 0.06897 ± 0.00051 | 0.112 ± 0.0019 | 0.167 ± 0.021 | 0.313 ± 0.041 | 0.1363 ± 0.001 | 0.178 ± 0.018 | 0.331 ± 0.022 | 0.389 ± 0.026 | 0.0959 ± 0.016 |
| O=C1CC[C@@H](C(=O)N2CSC[C@H]2C(=O)O)N1 [Pidotimod] | 0.231 ± 0.0032 | 0.29 ± 0.003 | 0.261 ± 0.005 | 0.184 ± 0.032 | 0.217 ± 0.033 | 0.135 ± 0.0014 | 0.271 ± 0.059 | 0.415 ± 0.024 | 0.191 ± 0.013 | 0.235 ± 0.037 | 0.536 ± 0.1 | 0.42 ± 0.011 | 0.335 ± 0.0057 |
| O=C(NCC(O)CO)c1c(I)c(C(=O)NCC(O)CO)c(I)c(N(CCO)C(=O)CO)c1I (stereo unspecified) [Ioversol] | 0.257 ± 0.0068 | 0.308 ± 0.017 | 0.288 ± 0.013 | 0.208 ± 0.015 | 0.192 ± 0.0057 | 0.169 ± 0.0037 | 0.477 ± 0.014 | 0.46 ± 0.019 | 0.202 ± 0.015 | 0.256 ± 0.028 | 0.452 ± 0.008 | 0.408 ± 0.015 | 0.362 ± 0.017 |
| Clc1ccc2c(c1)C(N1CCNCC1)=Nc1ccccc1O2 [Amoxapine] | 0.162 ± 0.0094 | 0.171 ± 0.0069 | 0.16 ± 0.0024 | 0.162 ± 0.0019 | 0.0713 ± 0.0015 | 0.105 ± 0.0015 | 0.178 ± 0.01 | 0.201 ± 0.0093 | 0.159 ± 0.03 | 0.173 ± 0.041 | 0.43 ± 0.061 | 0.396 ± 0.005 | 0.291 ± 0.023 |
| NS(=O)(=O)c1cc(Cl)c(Cl)c(S(N)(=O)=O)c1 [Dichlorphenamide] | 0.25 ± 0.0031 | 0.298 ± 0.012 | 0.2704 ± 0.0016 | 0.211 ± 0.027 | 0.186 ± 0.011 | 0.131 ± 0.0026 | 0.312 ± 0.027 | 0.456 ± 0.038 | 0.213 ± 0.007 | 0.256 ± 0.026 | 0.443 ± 0.011 | 0.402 ± 0.017 | 0.399 ± 0.032 |
| CC(=O)Nc1nnc(S(N)(=O)=O)s1 [Acetazolamide] | 0.249 ± 0.017 | 0.293 ± 0.023 | 0.253 ± 0.0037 | 0.234 ± 0.0084 | 0.166 ± 0.0058 | 0.141 ± 0.006 | 0.361 ± 0.014 | 0.394 ± 0.051 | 0.211 ± 0.015 | 0.253 ± 0.077 | 0.436 ± 0.042 | 0.408 ± 0.011 | 0.317 ± 0.05 |
